The record followed here is the supplement of paper PMC6953052.

Counter-ions that a name gives are not always drawn. Whole data set: some 1,700 compounds, median “fraction of GFP-LC3-positive cells (≥5 vesicles/cell)” near 0.058, cut for the highest 2% near 0.59. Only a selection was taken, and the highest values are over-represented in it overall.

The assay relates to CbCln3 +/+ GFP-LC3 cerebellar neuronal cells. Briefly: fraction of GFP-LC3-positive cells (≥5 vesicles/cell); higher = more autophagosome accumulation. In outline:
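Wild-type or mutant CbCln3 cerebellar cells stably expressing GFP-LC3 were plated at 2 × 10^3 per well in 384-well plates and received ~50 nL of compound in DMSO by pin transfer, in duplicate, for 24 h at 33 °C. Hoechst 33342 and LysoTracker Red were added for the last 30 min, after which cells were fixed in 3.2% PFA and three fields per well were imaged at 10×. CellProfiler counted GFP-LC3 vesicles per cell, and out-of-focus images were excluded. The reported value is the fraction of cells reaching a vesicle-count cutoff of 5 or more, averaged over duplicates.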
Turning to `CC(C)(C)c1cc(C=C(C#N)C#N)cc(C(C)(C)C)c1O` [tyrphostin 9], the “fraction of GFP-LC3-positive cells” value came out at 0.67.

In the case of `CC(C)(C)c1cc(C=C(C#N)C#N)cc(C(C)(C)C)c1O`, the “fraction of GFP-LC3-positive cells” value is 0.357.

Take `N#CC(C#N)=Cc1cc(O)c(O)c(O)c1`: the “fraction of GFP-LC3-positive cells” value came out at 0.0475.

On to `N#CC(C#N)=Cc1ccc(O)c(O)c1`, for which the “fraction of GFP-LC3-positive cells” value worked out at 0.094.

In the case of `CCN(CC)C(=O)N[C@H]1C[C@@H]2c3cccc4[nH]cc(c34)C[C@H]2N(C)C1.O=C(O)/C=C\C(=O)O` [S(-)-terguride hydrogen maleate], the “fraction of GFP-LC3-positive cells” value came to 0.0461.

Regarding `CC(C)[C@]12O[C@H]1[C@@H]1O[C@]13[C@]1(O[C@H]1C[C@H]1C4=C(CC[C@@]13C)C(=O)OC4)[C@@H]2O` [Triptolide], the “fraction of GFP-LC3-positive cells” value is 0.268.

Regarding `Cl.NCCc1c[nH]c2ccc(O)cc12` [Serotonin hydrochloride], the “fraction of GFP-LC3-positive cells” value was 0.0685.

Consider `C#CCN(C)[C@H](C)Cc1ccccc1.Cl` [Selegiline hydrochloride], for which the “fraction of GFP-LC3-positive cells” value came to 0.0621.

As to `C[N+]1(C)CCCC(OC(=O)C(O)(c2ccccc2)c2ccccc2)C1.[Br-]` (stereo not drawn) [Mepenzolate bromide], the “fraction of GFP-LC3-positive cells” value is 0.0681.

As to `COC1=C[C@@H]2C3=C([C@@H]2C1=O)[C@@H](NC(C)=O)CCc1cc(OC)c(OC)c(OC)c13` [Lumicolchicine gamma], the “fraction of GFP-LC3-positive cells” value turned out to be 0.0307.

Regarding `COc1cc2c(c(OC)c1OC)-c1ccc(O)c(=O)cc1[C@@H](N)CC2` [Trimethylcolchicinic acid], the “fraction of GFP-LC3-positive cells” value was 0.0619.

Regarding `COc1cc2c(c(OC)c1OC)-c1ccc(OC)c(=O)cc1[C@@H](NC(C)=O)CC2` [Colchicine], the “fraction of GFP-LC3-positive cells” value stood at 0.778.

Turning to `CC(C)(O)[C@H]1O[C@H]2CC[C@@]3(C)[C@@](O)(CC[C@H]4Cc5c([nH]c6ccccc56)[C@@]43C)C2=CC1=O`, the “fraction of GFP-LC3-positive cells” value stood at 0.0216.

As for `C/C=C(/C)C(=O)O[C@H]1C(C)=C2[C@H]([C@@H]1OC(=O)CCCCCCC)[C@@](C)(OC(C)=O)C[C@H](OC(=O)CCC)[C@@]1(O)[C@H]2OC(=O)[C@@]1(C)O`, the “fraction of GFP-LC3-positive cells” value turned out to be 0.665.

With `Cl.O[C@@H]1CCCC[C@H]1N1CCC(c2ccccc2)CC1` [L(-)-vesamicol hydrochloride], the “fraction of GFP-LC3-positive cells” value was found to be 0.076.

Regarding `CC(C)N(CCC(C(N)=O)(c1ccccc1)c1ccccn1)C(C)C` (stereo not drawn) [Disopyramide], the “fraction of GFP-LC3-positive cells” value came out at 0.0661.

Take `COc1cc2c(cc1O)[C@@H]1Cc3ccc(OC)c(O)c3CN1CC2` [Scoulerine]: the “fraction of GFP-LC3-positive cells” value was determined as 0.588.

On to `O.O.O.O=C1OC2(c3cc(Br)c([O-])cc3Oc3c2cc(Br)c([O-])[c]3[Hg][OH])c2ccccc21.[Na+].[Na+]` (stereo not drawn) [Merbromin], for which the “fraction of GFP-LC3-positive cells” value was 0.957.

As to `CCCCC/C=C\C/C=C\C/C=C\C/C=C\CCCC(=O)NCc1ccc(O)c(OC)c1` [Arvanil], the “fraction of GFP-LC3-positive cells” value is 0.144.

In the case of `CC[C@@]1(O)C(=O)OCc2c1cc1n(c2=O)Cc2cc3ccccc3nc2-1` [Camptothecine (S,+)], the “fraction of GFP-LC3-positive cells” value was determined as 0.321.

On to `OC[C@H]1O[C@@H](n2cnc3cc(Cl)c(Cl)cc32)C(O)[C@H]1O` (stereo partly drawn), for which the “fraction of GFP-LC3-positive cells” value was 0.0687.

Take `C=C1[C@@H](O)C2O[C@@]3(CCC2O[C@@H]1C(O)C[C@H](C)C1O[C@@]2(CCCCO2)CC[C@H]1C)CC[C@@H](/C=C/[C@@H](C)[C@@H]1CC(C)=C[C@@]2(O[C@H](C[C@@](C)(O)C(=O)O)CCC2O)O1)O3` (stereo partly drawn) [okadaic acid]: the “fraction of GFP-LC3-positive cells” value came out at 0.831.

As to `CCN1C[C@]2(COC)CC[C@H](O)[C@]34C1[C@H](C[C@H]23)[C@@]1(O)C[C@H](OC)[C@H]2C[C@@H]4[C@@H]1[C@H]2OC(C)=O` [Condelphine], the “fraction of GFP-LC3-positive cells” value came out at 0.043.

As for `O=C(O)/C=C\C(=O)O.O=C(O)/C=C\C(=O)O.c1ccc2nc(N3CCNCC3)ccc2c1` [Quipazine dimaleate salt], the “fraction of GFP-LC3-positive cells” value worked out at 0.041.

For the compound `C[C@H]1CCC/C=C/C2C[C@H](O)C[C@H]2[C@H](O)/C=C/C(=O)O1` (stereo partly drawn) [brefeldin A], the “fraction of GFP-LC3-positive cells” value was found to be 0.0802.

On to `C=C1[C@@H](C)[C@H]2[C@H](Cc3ccccc3)NC(=O)[C@]23[C@H](OC(C)=O)/C=C/[C@](C)(O)C(=O)[C@@H](C)C/C=C/[C@H]3[C@@H]1O` [cytochalasin D], for which the “fraction of GFP-LC3-positive cells” value stood at 0.411.

Consider `CCCC[C@@H](C)[C@@H](OC(=O)C[C@@H](CC(=O)O)C(=O)O)[C@H](C[C@@H](C)C[C@H](O)CCCC[C@@H](O)C[C@H](O)[C@H](C)N)OC(=O)C[C@H](CC(=O)O)C(=O)O` [Fumonisin B1], for which the “fraction of GFP-LC3-positive cells” value stood at 0.0462.

As to `CCN1C[C@]2(C)CC[C@H](O)[C@]34C1[C@H](C[C@H]23)[C@@]1(O)C[C@H](OC)[C@H]2C[C@@H]4[C@@H]1C2O` (stereo partly drawn) [Karakoline], the “fraction of GFP-LC3-positive cells” value worked out at 0.0388.

As for `CNc1ccc2oc(C[C@@H]3OC4(CC[C@@H]3C)O[C@H](C(C)C(=O)c3ccc[nH]3)[C@H](C)C[C@H]4C)nc2c1C(=O)O` (stereo partly drawn), the “fraction of GFP-LC3-positive cells” value is 0.276.

On to `C=C(C)[C@H]1O[C@H]2CC[C@@]3(C)[C@@](O)(CC[C@H]4[C@@H]5OC(C)(C)[C@H]6C[C@@H]7C(=C)Cc8c(Cl)cc9[nH]c(c5c9c8[C@@]76O)[C@@]43C)[C@]23O[C@@H]3[C@H]1O`, for which the “fraction of GFP-LC3-positive cells” value was 0.667.

Turning to `CN1C2CCCC1CC(=O)C2.Cl` [Pseudopelletierine hydrochloride], the “fraction of GFP-LC3-positive cells” value worked out at 0.111.

Take `CN[C@@H]1C[C@H]2O[C@@](C)([C@@H]1OC)n1c3ccccc3c3c4c(c5c6ccccc6n2c5c31)C(=O)NC4` [staurosporine]: the “fraction of GFP-LC3-positive cells” value amounted to 0.542.

Regarding `CCCCCCCCCCCCCCCCOC[C@H](COP(=O)([O-])OCC[N+](C)(C)C)OC(C)=O`, the “fraction of GFP-LC3-positive cells” value came out at 0.0259.

As for `CCCCCC1OC1C/C=C\CCCCCCCC(=O)O` (stereo not drawn) [Leukotoxin B (12,13-EODE)], the “fraction of GFP-LC3-positive cells” value is 0.0763.

For `CCCCCC1OC1C/C=C\CCCCCCCC(=O)O` (stereo not drawn), the “fraction of GFP-LC3-positive cells” value was determined as 0.062.

For `Cc1nccc2c1[nH]c1ccccc12.Cl` [Harmane hydrochloride], the “fraction of GFP-LC3-positive cells” value came to 0.0738.

Regarding `Cc1c2ccncc2c(C)c2c1[nH]c1ccccc12` [Ellipticine], the “fraction of GFP-LC3-positive cells” value stood at 0.984.

In the case of `O=C1C=C2C=C[C@@H]3CC2(O1)[C@H]1CCCCN31` [Securinine], the “fraction of GFP-LC3-positive cells” value worked out at 0.0519.

As for `CC(C)(C)NCC(O)c1cc(Cl)c(N)c(Cl)c1.Cl` (stereo not drawn) [Clenbuterol hydrochloride], the “fraction of GFP-LC3-positive cells” value came out at 0.0519.

Take `CC[C@@H](CO)NC(=O)[C@@H]1C=C2c3cccc4[nH]cc(c34)C[C@H]2N(C)C1.O=C(O)/C=C\C(=O)O` [Methylergometrine maleate]: the “fraction of GFP-LC3-positive cells” value worked out at 0.0308.

In the case of `CC1=CC(=O)C2=C(C)C[C@H](O)[C@@H]3[C@H](OC(=O)[C@H]3C)[C@@H]12.O` [Austricine], the “fraction of GFP-LC3-positive cells” value stood at 0.0585.

As for `Clc1ccc(C2CC3CCC2N3)cn1` (racemic) [epibatidine (+/-)], the “fraction of GFP-LC3-positive cells” value came to 0.0633.

As to `N#CC(C#N)=NNc1ccc(OC(F)(F)F)cc1`, the “fraction of GFP-LC3-positive cells” value amounted to 0.918.

Take `C[C@@H]1O[C@@H](O[C@@H]2C=C3CCC4C(CC[C@]5(C)[C@@H](c6ccc(=O)oc6)CC[C@]45O)[C@@]3(C)CC2)[C@H](O)[C@H](O)[C@H]1O` (stereo partly drawn) [Proscillaridin A]: the “fraction of GFP-LC3-positive cells” value worked out at 0.0563.

In the case of `CN1CCc2cc3c(cc2[C@H]1[C@@H]1OC(=O)c2c1ccc1c2OCO1)OCO3` [Bicuculline (+)], the “fraction of GFP-LC3-positive cells” value amounted to 0.0481.

Regarding `CN1CCC2=C[C@H](O)[C@H]3OC(=O)c4cc5c(cc4[C@H]3[C@@H]21)OCO5` [Hippeastrine hydrobromide], the “fraction of GFP-LC3-positive cells” value was 0.0629.

As to `CN1Cc2c(ccc3c2OCO3)[C@@H]2[C@H]1c1cc3c(cc1C[C@@H]2O)OCO3.O` [Chelidonine (+)], the “fraction of GFP-LC3-positive cells” value is 0.593.

As for `CCCCCC[C@H]1C(=O)O[C@H](C)C(NC(=O)c2cccc(NC=O)c2O)C(=O)O[C@@H](C)[C@@H]1OC(=O)CC(C)C` (stereo partly drawn) [Antimycin A], the “fraction of GFP-LC3-positive cells” value was determined as 0.0705.

For the compound `CC/C=C\C[C@@H](/C=C/C=C\C/C=C\C/C=C\CCCC(=O)O)OO`, the “fraction of GFP-LC3-positive cells” value is 0.0447.

For `C/C1=C/C(=O)O[C@@H]2C[C@@H](CC[C@H](C)/C=C\CC1)O[C@@](O)([C@@H]1CSC(=O)N1)C2` [Latrunculin B], the “fraction of GFP-LC3-positive cells” value turned out to be 0.94.

For `COC1=CC(=O)OC(/C=C/c2ccccc2)C1` (racemic) [Kavain (+/-)], the “fraction of GFP-LC3-positive cells” value is 0.0407.

For the compound `O=c1[nH]c2ccccc2n1C1CCN(CCCC(c2ccc(F)cc2)c2ccc(F)cc2)CC1` [Pimozide], the “fraction of GFP-LC3-positive cells” value came out at 0.0546.

Consider `COc1ccc2c(c1OC)CN1CCc3cc4c(cc3C1C2)OCO4` (stereo not drawn) [(d,l)-Tetrahydroberberine], for which the “fraction of GFP-LC3-positive cells” value is 0.0361.

Take `COc1ccc2c(c1OC)C(=O)O[C@@H]2[C@H]1c2cc3c(cc2CCN1C)OCO3.Cl` [Hydrastine hydrochloride]: the “fraction of GFP-LC3-positive cells” value was found to be 0.0565.

As for `COc1cc([C@@H]2c3cc4c(cc3[C@H](O)[C@H]3COC(=O)[C@H]23)OCO4)cc(OC)c1OC` [Podophyllotoxin], the “fraction of GFP-LC3-positive cells” value is 0.682.

On to `CCCCC/C=C\C/C=C\C/C=C\C/C=C\CCCC(=O)NCCO` [Anandamide (20:4, n-6)], for which the “fraction of GFP-LC3-positive cells” value was found to be 0.0367.

As to `CCCCC/C=C\C/C=C\C/C=C\C/C=C\CCCC(=O)NCCO`, the “fraction of GFP-LC3-positive cells” value was found to be 0.0573.

As for `COC(=O)[C@@]1(O)C[C@@H]2O[C@@]1(C)n1c3ccccc3c3c4c(c5c6ccccc6n2c5c31)C(=O)NC4`, the “fraction of GFP-LC3-positive cells” value came out at 0.16.
